Screening results deposited in PubChem by National Center for Advancing Translational Sciences (NCATS).
TDP1 cell noCPT: qHTS for Inhibitors of human tyrosyl-DNA phosphodiesterase 1 (TDP1): qHTS in cells in absence of CPT; hit rate 15% among 420,000; Potency, µM (top dose mostly 46.2 µM), without a hit: top-dose activity change, negative = growth inhibition, hits mostly inhibitors; DT40 Tdp1-/- hTDP1 cells, no CPT, ATP luminescence, 48 h; AID 686978, 2013; also: potency is read from the fitted curve at half-maximal effect; nearly all actives have a fitted effect of over 55% in size
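Chicken DT40 Tdp1-/- cells stably complemented with human TDP1 were seeded at 400 cells/well with DMSO in place of 20 nM camptothecin. After compound pinning, cells grew at least 48 hr at 37 °C; viability read by CellTiter-Glo luminescence.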
ALOX12 inh: ALOX12 (human) lipoxygenase inhibition; purified 12hLO, xylenol orange hydroperoxide absorbance; Potency, µM (top dose mostly 108 µM), for the others: at the highest dose activity change, negative = inhibition, most hits filed as inhibitors; hit rate 1.1% among 580,000; also: potency is read from the fitted curve at half-maximal effect
Target sequence (P18054 whole entry, looked up): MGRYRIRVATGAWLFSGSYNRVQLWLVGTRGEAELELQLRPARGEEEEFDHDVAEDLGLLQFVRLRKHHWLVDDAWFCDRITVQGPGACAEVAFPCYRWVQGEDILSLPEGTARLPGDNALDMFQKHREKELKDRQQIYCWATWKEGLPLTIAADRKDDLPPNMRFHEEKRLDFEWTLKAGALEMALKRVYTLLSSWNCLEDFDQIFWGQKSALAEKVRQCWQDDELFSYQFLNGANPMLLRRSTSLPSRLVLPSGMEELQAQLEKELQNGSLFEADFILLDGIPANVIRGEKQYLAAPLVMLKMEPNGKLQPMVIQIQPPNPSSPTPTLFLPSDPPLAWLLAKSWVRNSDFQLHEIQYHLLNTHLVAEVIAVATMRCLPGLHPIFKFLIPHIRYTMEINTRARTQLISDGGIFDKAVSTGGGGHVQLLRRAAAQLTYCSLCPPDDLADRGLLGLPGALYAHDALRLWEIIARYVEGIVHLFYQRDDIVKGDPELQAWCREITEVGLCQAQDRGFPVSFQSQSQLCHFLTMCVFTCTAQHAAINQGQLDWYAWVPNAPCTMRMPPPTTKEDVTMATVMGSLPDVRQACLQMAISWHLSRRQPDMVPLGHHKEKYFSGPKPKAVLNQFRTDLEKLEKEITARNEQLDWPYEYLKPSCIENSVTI
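Hydroperoxide product was detected by ferrous iron/xylenol orange as the 573 to 405 nm absorbance ratio. Arachidonic acid at 40 uM (final) was turned over for 30 min at room temperature by 150 nM human 12hLO, pH 7.0 Hepes buffer, after 15 min compound preincubation.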
IL1B secr inh: blocks inflammasome-driven IL-1 beta release | activity change, % at 57.5 µM | hit rate 4.7% among 360,000 | THP-1 LPS/ATP IL-1B secretion, AlphaLISA, 16 h; active compounds read low | AID 743279; in the data active = activity change below about -50%; inconclusive = mostly about -30% to -49%
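Secreted IL-1B measured by AlphaLISA bead assay after 16 h compound exposure of THP-1 cells; compounds (final up to 57.5 uM) added 1 h before LPS (250 ng/mL) and ATP (1.25 mM) stimulation; lower signal means less secretion.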
HT1080NT lethal: kills 2HG-producing HT-1080-NT fibrosarcoma cells; Potency, µM (titrated, usually from 46.1 µM), for the others: at the highest dose activity, negative = less viability, hits mostly cytotoxic; HT-1080-NT fibrosarcoma viability, CellTiter-Glo ATP luminescence, 48 h; hit rate 1.6% among 360,000;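 also: NT is the 2HG producing partner of a matched IDH1 knockdown line; potency is read from the fitted curve at half-maximal effect; 0% = DMSO-treated cells and -100% = media-only wells without cells; nearly all actives have a fitted effect of over 55% in size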
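A 48-hour cytotoxicity screen used HT-1080-NT cells plated 2 hours before compound delivery. ATP-based CellTiter-Glo luminescence measured viability, normalized to DMSO and no-cell controls.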
HT1080 IDH1KD tx: HT-1080 IDH1 knockdown cell toxicity (counter line) | AID 686971 | hit rate 2% among 360,000 | Potency, µM (highest dose often 46.1 µM), for the others: at the highest dose activity, negative = toxicity, hits mostly cytotoxic | HT-1080 IDH1 knockdown viability, ATP luminescence, 48 h;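 also: potency is read from the fitted curve at half-maximal effect; 0% = DMSO wells and -100% = cell-free medium wells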
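HT-1080-IDH1KD cells (IDH1 knocked down), 750/well in RPMI with 5% FBS, treated with compound 48 h at 37 degrees C. Viability by CellTiter-Glo luminescence, normalised to DMSO and no-cell wells; concentration-response curves classed.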
TDP1 cell CPT: growth inhibition of DT40 Tdp1-/-;hTDP1 cells with camptothecin (screen for TDP1 inhibitors) | chicken DT40 Tdp1-/-;hTDP1 cells + 20 nM CPT, ATP luminescence, 48 h | Potency, µM (series often up to 46.2 µM), for inactives: at the top dose activity change, negative = growth inhibition, actives largely listed as inhibitors | hit rate 12% among 420,000; also: potency is read from the fitted curve at half-maximal effect; nearly all actives have a fitted effect of over 55% in size
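Cell growth measured by CellTiter-Glo luminescence after a minimum 48 h, 37 C compound exposure with 20 nM CPT in Tdp1-knockout DT40 cells stably expressing hTDP1, seeded 400/well; qHTS titration format.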
The depositor's hits bear a star; ? = inconclusive; . = not tested or not shown; ! = not active in a repeat; [ ] = dose if it differs, or a comment. The full list was thinned out, with hits kept by preference. Unless noted, calls follow the shape of the dose curve; as a rule, active = well fitted curve in the direction sought with a large enough effect; inconclusive = small, poorly fitted or top-dose-only effect, or another doubt; inactive = no such curve, though single readings can be large; an effect the other way counts as inactive or inconclusive. Unless noted, % is scaled to controls: 0 for no effect and ±100 for the full control effect.

SMILES | TDP1 cell noCPT | ALOX12 inh | IL1B secr inh | HT1080NT lethal | HT1080 IDH1KD tx | TDP1 cell CPT
CN(C)c1oc(-c2ccccc2Cl)nc1S(=O)(=O)c1ccc2c(c1)OCCO2 | . | -7.6% | . | . | . | .
CCOc1ccc(-n2nc3c(SCCN4CCCC4)nnc(C)c3c2C)cc1 | -25.1% | 6.5% | -96.7* | ? | ? | 0.5%
COc1ccc(C(=O)N[C@@H]2CCC[C@@H]2C(=O)NCCCN2CCCc3ccccc32)cc1 | . | 275.6% | . | . | . | .
CC1=C(C(=O)OCc2ccccc2)C(c2ccccc2Br)NC(=O)N1 (stereo unspecified) | ? | ? | -72.4* | -22.8% | -26.9% | -2.5%
O=C(NN1C(=O)NC2(CCCCC2)C1=O)c1ccc(-c2ccccc2Cl)o1 | -29.3% | 5.4% | ? | 2.0% | -12.7% | ?
COc1cccc(C2=Nn3c(nnc3-c3ccccc3O)SC2)c1 | ? | 0.0% | 22.9 | -1.7% | 3.5% | ?
CCC(C(=O)NC(C)c1ccccc1)C(=O)NC(C)c1ccccc1 (stereo unspecified) | -13.1% | -2.8% | 0.3 | 3.4% | 2.8% | 8.4%
COc1ccc2[nH]c3c(c2c1)CCNC31CCN(C(=O)C2CCC2)CC1 | . | 6.1% | . | . | . | .
CC(=O)NNc1nc(-c2ccccc2)cs1 | ? | -19.1% | 41.9 | -0.3% | -1.8% | 20.6µM*
CC(C)(C)c1cc(S(=O)(=O)CCc2ccccn2)cc(C(C)(C)C)c1F | 14.6µM* | -5.2% | -87.6* | ? | ? | 13µM*
Cc1ccc(CN(C)C(=O)c2cc(S(=O)(=O)Nc3ccc(C)cc3)ccc2C)cc1 | . | 0.7% | . | . | . | .
COc1ccc(C2CC(c3cccc(C)c3)n3nc(N)nc3N2)cc1 (stereo unspecified) | -2.9% | 417.0% | -11.1 | 13.7% | -5.1% | ?
COc1ccccc1N=CC=C1OC(C)(C)C(C)(C)O1 | ? | ? | -75.2* | -18.3% | ? | -0.3%
O=C(Nc1ccc(Cl)cc1)C1CCN(S(=O)(=O)c2ccc(Br)s2)CC1 | 23.1µM* | ? | . | . | . | ?
CC[C@]1(O)C[C@@H]2CN(CCc3c([nH]c4ccccc34)[C@](C(=O)OC)(c3cc4c(cc3OC)N(C)[C@H]3[C@](O)(C(=O)OC)[C@@H](C(=O)OC)[C@@]5(CC)C=CCN6CC[C@@]43[C@@H]65)C2)C1 | 0.106µM* | ? | . | . | . | 0.0841µM*
Cc1ccc(C)c(N2N=C(C(=O)Nc3ccccc3N3CCOCC3)CCC2=O)c1 | ? | 24.1% | -10.1 | 0.0% | -0.6% | ?
CS(=O)(=O)N(Cc1ccc(Cl)cc1)c1ccc(C(=O)N2CCN(c3ccccc3)CC2)cc1 | ? | ? | -50.7* | -17.1% | -13.6% | ?
COc1ccc(OC)c(S(=O)(=O)NCC(=O)N2CCCCCNC(=O)CC2c2ccccc2)c1 (stereo unspecified) | . | -7.4% | . | . | . | .
COC(=O)c1ccccc1NC(=O)N1CCc2c(sc3c2CCCC3)C1c1ccc(F)cc1 (stereo unspecified) | -28.5% | -5.0% | . | . | . | -27.4%
N#CC(c1cccc([N+](=O)[O-])c1)C(CC(=O)c1ccccc1)c1ccccc1 (stereo unspecified) | 23.1µM* | 11.6% | -6.0 | -11.8% | -24.6% | 18.4µM*
COc1cccc(C(=O)N2CCN(C(=O)c3nnn4c3COC(c3ccc(F)cc3)C4)CC2)c1 (stereo unspecified) | . | 39.1% | . | . | . | .
CC(C)n1ncc2cc(NC(=O)C3CCN(S(=O)(=O)c4ccccc4)CC3)cnc21 | . | 40.0% | . | . | . | .
O=C(/C=C/c1ccccc1)NC(=S)Nc1ccccc1 | ? | ? | -61.2* | -6.1% | 1.1% | -21.3%
CCCC1NC(=O)c2cc3ccccc3cc2-n2c1nc1ccc(C)cc1c2=O (stereo unspecified) | 18.4µM* | 32.8% | 2.2 | 7.4% | 2.1% | ?
CCc1cccc(CC)c1NC(=S)NC(C)c1ccccc1 (stereo unspecified) | 23.1µM* | 39.8µM* | -25.2 | -2.0% | 7.0% | -85.0%
SMILES | TDP1 cell noCPT | ALOX12 inh | IL1B secr inh | HT1080NT lethal | HT1080 IDH1KD tx | TDP1 cell CPT
Cc1ccc(-n2c3c(c(=O)[nH]c2=O)C(NC(=O)c2ccccc2C)(C(F)(F)F)C(=O)N3)cc1 (stereo unspecified) | 23.1µM* | -20.4% | . | . | . | 13µM*
O=[N+]([O-])c1ccc(Cl)nc1 | . | 64.6% | . | . | . | .
Cc1ccc(C(=O)N2CCC3(CC2)CC(=O)N(c2ccccc2)c2ccccc2O3)cc1 | . | -0.8% | . | . | . | .
COc1ccc2c(c1)OC[C@H]1[C@H]2N2C(=O)c3ccc(F)cc3NC(=O)[C@@]2(C)[C@H]1c1ccccc1 | 23.1µM* | -3.2% | -54.3* | ? | ? | 18.4µM*
O=C1NCCOC(=O)[C@H](Cc2ccc(F)cc2)C/C=C\C[C@@H]1CC(=O)N(CCO)Cc1ccccc1 | 11.6µM* | ? | 5.1 | 3.3% | 12.0% | 13µM*
C[n+]1c(-c2ccccc2)sc([S-])c1-c1ccccc1 | 9.2µM* | ? | 6.5 | -9.8% | -12.7% | 23.1µM*
O=C(Cn1nc2n(c1=O)CCCC2)Nc1ccc(F)cc1 | . | -0.6% | . | . | . | .
COc1ccc(-n2c(CNc3ccc(C)cc3)nnc2SCc2ccccc2)cc1 | 16.4µM* | ? | -18.7 | -13.3% | -16.5% | ?
CCc1nn2c(=O)cc(COC(=O)c3ccc(NC(=O)CCc4ccccc4)cc3)nc2s1 | 9.2µM* | -10.2% | . | . | . | 23.1µM*
COc1ccc2c(c1)c1c(c(=O)n(-c3cccc(C)c3)c(=O)n1CC(=O)NCc1ccc(C)cc1)n2C | ? | 0.0% | . | . | . | ?
O=C(CSCc1ccc(Cl)cc1)Nc1ccc(S(=O)(=O)N2CCCCCC2)cc1 | ? | -3.0% | 21.8 | 1.4% | 2.6% | ?
COc1ccc(-c2nc3scc(CCNC(=O)Cc4ccc(F)cc4)n3n2)cc1 | 25.9µM* | 3.1% | . | . | . | ?
N#Cc1ccc(Oc2cccc3ccccc23)cc1C#N | . | -7.0% | . | . | . | .
COc1ccc(-c2cc(NC=O)c3ncc(-c4cccc(C(=O)NCCN(C)C)c4)n3c2)c(OC)c1 | 3.66µM* | -4.4% | -2.8 | 18.4µM* | 23.1µM* | 3.26µM*
Cc1noc2ncnc(Oc3ccc(F)cc3)c12 | -21.0% | -5.6% | -6.0 | 12.6% | 16.6% | -20.7%
CCn1ncc(C2=NOC(C(=O)NCc3ccccc3)C2)c1C (stereo unspecified) | 1.64µM* | -5.1% | 56.8 | 2.82µM* | 1.78µM* | 1.16µM*
CC(C)C[C@@H]1CN=C(N)N1C[C@@H]1CCCN1C[C@@H](C(C)C)N1C[C@@H](Cc2ccccc2)N(CCc2ccc(Cl)c(Cl)c2)C1=N | -13.5% | -14.3% | ? | -3.6% | 0.1% | -2.6%
Cc1cc(C)nc(NS(=O)(=O)c2ccc(NC(=O)c3cccc(N4C(=O)CCC4=O)c3)cc2)n1 | 5.9% | -22.5% | 0.0 | 23.1µM* | -1.7% | -15.9%
c1csc(-c2nc(NC3CC3)c3ccccc3n2)c1 | . | 6.1% | . | . | . | .
Cn1c(=O)n(C)c2cc(NS(=O)(=O)c3ccccc3)c(NCc3ccccc3)cc21 | ? | 7.5% | . | . | . | 14.6µM*
